Records with an inconclusive call do not appear. Where a call stands in place of a potency, no number is given. Active and inactive are the calls of the source. Unless noted, calls come from the whole dose curve; as a rule, active = well fitted curve in the direction sought with a large enough effect; inconclusive = small, poorly fitted or top-dose-only effect, or another doubt; inactive = no such curve, though single readings can be large; an effect the other way counts as inactive or inconclusive.
Tests used:
[1] = Nrf2 qHTS screen for inhibitors: Validation (AID 493153; active = well fitted inhibition curve with a large enough effect in the main read-out, with a control signal flat, not every such curve was filed as active; note: potency is the fitted concentration of half-maximal effect); details: Potency: luciferase luminescence; viability change: measured here: cytotoxicity max response
Procedure, shortened: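 A549 cells carrying ARE-firefly luciferase reporter, 5000 cells/well in 5% FBS OPTI-MEM, treated with compound over a concentration series for 18-24 h at 37 C. Luciferase luminescence gave Nrf2 activity; CellTiter-Fluor fluorescence gave viability.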

[2] = molecular target: Galactokinase (Homo sapiens) (UniProt P51570); assay: qHTS Validation Assay for Inhibitors of Human Galactokinase (GALK) (AID 493189)
Chain of Galactokinase (Homo sapiens) (P51570 whole entry, looked up): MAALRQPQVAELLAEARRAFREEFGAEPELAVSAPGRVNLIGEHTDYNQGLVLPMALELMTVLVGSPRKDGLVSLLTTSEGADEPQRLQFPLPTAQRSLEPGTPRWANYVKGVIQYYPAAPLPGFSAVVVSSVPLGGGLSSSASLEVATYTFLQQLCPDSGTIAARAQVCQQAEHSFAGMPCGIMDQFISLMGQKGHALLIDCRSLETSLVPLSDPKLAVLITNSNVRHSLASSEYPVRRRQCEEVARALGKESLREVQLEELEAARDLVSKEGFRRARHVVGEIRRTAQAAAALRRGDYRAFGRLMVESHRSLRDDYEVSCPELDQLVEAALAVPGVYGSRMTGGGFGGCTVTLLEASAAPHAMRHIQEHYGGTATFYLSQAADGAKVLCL
Procedure, shortened: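 Inhibition was measured as remaining ATP, detected by luciferase luminescence after a 1 h room-temperature reaction. Final conditions: 5 nM GALK, 100 uM galactose, 35 uM ATP, pH 8.0 HEPES buffer.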

[3] = Validation screen for small molecules that induce DNA re-replication in SW480 colon adenocarcinoma cells (AID 504364)
Procedure, shortened: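 SW480 cells (250/well) exposed 48 h at 37 C, 5% CO2, then Hoechst-stained 40 min. Nuclear DNA content imaged by fluorescence scanning (405 nm excitation, 500-530 nm emission); re-replication scored as increased nuclei with elevated intensity.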

[4] = molecular target: Peptidyl-prolyl cis-trans isomerase NIMA-interacting 1 (Homo sapiens) (UniProt Q13526); assay: qHTS Validation Assay to Find Inhibitors of Pin1 (AID 504536; active = well fitted inhibition curve with a large enough effect in the polarisation, with a control signal flat, not every such curve was filed as active; the % refers to the polarisation)
Chain of Peptidyl-prolyl cis-trans isomerase NIMA-interacting 1 (Homo sapiens) (Q13526 whole entry, looked up): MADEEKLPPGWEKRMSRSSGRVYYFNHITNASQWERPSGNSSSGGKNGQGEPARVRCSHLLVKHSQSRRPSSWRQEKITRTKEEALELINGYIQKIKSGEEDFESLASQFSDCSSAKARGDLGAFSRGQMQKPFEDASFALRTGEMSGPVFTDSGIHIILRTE
Procedure, shortened: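 Fluorescence polarization competition: compounds (titration) displace HiFluor-488-labeled Pin1-1b peptide from Pin1 (0.3 uM final) in pH 7.5 HEPES buffer with DTT, 10 min at room temperature; %Activity normalized to no-enzyme wells, curves fitted.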

[5] = molecular target: Phosphoglycerate kinase, glycosomal (Trypanosoma brucei brucei) (UniProt P07378); assay: qHTS Validation Assay to Find Inhibitors of Phosphoglycerate Kinase (AID 504547)
Chain of Phosphoglycerate kinase, glycosomal (Trypanosoma brucei brucei) (P07378 whole entry, looked up): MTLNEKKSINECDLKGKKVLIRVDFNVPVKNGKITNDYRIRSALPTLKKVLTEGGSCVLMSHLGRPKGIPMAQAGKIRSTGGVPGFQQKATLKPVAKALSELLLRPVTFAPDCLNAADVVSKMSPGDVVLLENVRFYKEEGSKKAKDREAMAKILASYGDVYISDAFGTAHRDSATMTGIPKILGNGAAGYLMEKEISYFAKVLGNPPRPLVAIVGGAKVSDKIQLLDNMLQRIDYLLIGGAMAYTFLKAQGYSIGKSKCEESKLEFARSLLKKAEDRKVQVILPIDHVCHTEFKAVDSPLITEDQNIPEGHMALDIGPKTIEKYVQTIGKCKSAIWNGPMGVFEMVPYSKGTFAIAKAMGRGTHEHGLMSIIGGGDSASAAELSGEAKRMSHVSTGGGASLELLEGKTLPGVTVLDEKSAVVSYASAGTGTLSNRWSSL
Procedure, shortened: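 Inhibition of the enzyme is judged by a Kinase-Glo Plus luminescent signal following a one-hour incubation at room temperature. Because 1,3-BPG is unstable, it is made in situ by GAPDH at 100nM final; no-PGK wells define the baseline.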

[6] = molecular target: phosphoglycerate mutase (Leishmania major) (UniProt Q4Q090); assay: qHTS Validation Assay to Find Inhibitors of Phosphoglycerate Mutase (AID 504548); details: Potency: inhibition qHTS; note: series mostly up to about 58 µM
Chain of phosphoglycerate mutase (Leishmania major) (Q4Q090 1-553): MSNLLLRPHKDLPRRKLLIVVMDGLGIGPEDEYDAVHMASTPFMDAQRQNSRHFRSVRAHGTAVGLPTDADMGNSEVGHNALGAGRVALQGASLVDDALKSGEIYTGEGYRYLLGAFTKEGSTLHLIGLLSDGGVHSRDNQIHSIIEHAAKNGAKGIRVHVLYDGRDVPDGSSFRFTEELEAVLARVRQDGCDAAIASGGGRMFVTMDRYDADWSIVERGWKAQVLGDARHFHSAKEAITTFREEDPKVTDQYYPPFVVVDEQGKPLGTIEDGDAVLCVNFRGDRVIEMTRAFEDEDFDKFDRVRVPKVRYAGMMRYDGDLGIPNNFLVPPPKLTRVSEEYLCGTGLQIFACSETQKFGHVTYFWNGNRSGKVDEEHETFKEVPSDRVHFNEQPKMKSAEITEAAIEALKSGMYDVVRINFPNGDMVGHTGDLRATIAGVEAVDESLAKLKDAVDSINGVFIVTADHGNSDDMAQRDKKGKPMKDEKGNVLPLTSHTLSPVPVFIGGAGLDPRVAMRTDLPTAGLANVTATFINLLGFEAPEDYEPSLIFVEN
Procedure, shortened: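 Lm PGAM 1.25nM final; 100 mM TEA pH 7.6, 5 mM MgCl2, 0.01% Tween-20; 45 min RT; Kinase-GloPlus, 10 min; end-point luminescence. Enzyme-free wells as negative controls.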

[7] = molecular target: Ubiquitin carboxyl-terminal hydrolase 1 (Homo sapiens) (UniProt O94782); assay: Inhibitors of USP1/UAF1: Pilot qHTS (AID 504865);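 note: rhodamine fluorescence freed from ubiquitin-rhodamine substrate followed over time; top concentration of the series differs between compounds; nearly all actives have a fitted effect of over 35% in size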
Chain of Ubiquitin carboxyl-terminal hydrolase 1 (Homo sapiens) (O94782 whole entry, looked up): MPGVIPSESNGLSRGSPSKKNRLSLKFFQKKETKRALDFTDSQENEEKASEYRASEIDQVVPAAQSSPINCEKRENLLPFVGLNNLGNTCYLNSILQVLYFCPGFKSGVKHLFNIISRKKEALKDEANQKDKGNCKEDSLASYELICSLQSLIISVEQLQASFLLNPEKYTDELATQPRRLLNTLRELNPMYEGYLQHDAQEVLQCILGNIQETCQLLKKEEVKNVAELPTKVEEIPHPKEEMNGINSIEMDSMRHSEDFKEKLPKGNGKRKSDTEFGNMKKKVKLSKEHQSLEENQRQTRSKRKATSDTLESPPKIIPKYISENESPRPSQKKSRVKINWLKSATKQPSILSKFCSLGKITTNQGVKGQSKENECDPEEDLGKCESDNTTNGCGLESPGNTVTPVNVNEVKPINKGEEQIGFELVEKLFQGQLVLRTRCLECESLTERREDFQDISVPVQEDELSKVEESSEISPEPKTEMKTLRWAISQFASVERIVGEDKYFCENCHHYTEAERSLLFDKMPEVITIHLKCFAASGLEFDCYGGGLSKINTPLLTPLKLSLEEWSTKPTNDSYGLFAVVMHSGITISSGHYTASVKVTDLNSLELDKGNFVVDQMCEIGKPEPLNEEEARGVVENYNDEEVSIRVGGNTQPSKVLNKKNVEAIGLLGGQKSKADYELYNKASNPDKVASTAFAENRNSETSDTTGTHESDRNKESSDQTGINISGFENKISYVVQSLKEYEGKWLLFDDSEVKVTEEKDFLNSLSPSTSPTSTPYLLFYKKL
Procedure, shortened: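 Deubiquitinase activity followed as kinetic rhodamine fluorescence release from 150 nM Ub-Rho. 1 nM USP1/UAF1 with compound, after 15 min room-temperature preincubation, in HEPES pH 7.8 buffer containing TCEP, EDTA, BSA and Tween-20.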

[8] = qHTS for Inhibitors of ATXN expression: Validation of Cytotoxic Assay (AID 588349)
Procedure, shortened: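 HEK293 cells treated with titrated compound for 72 hr at 37 degrees C; viability read as intracellular ATP by CellTiter Glo luminescence.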

[9] = qHTS for Inhibitors of ATXN expression: Validation (AID 588378); note: nearly all actives have a fitted effect of over 75% in size; note: potency is the fitted concentration of half-maximal effect
Procedure, shortened: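 Luciferase luminescence (Bright-Glo) from an ATXN2-FFLuc HEK293 line after 24 h compound exposure at 37 °C, preceded by a CellTiter-Fluor fluorescence viability read. Serial dilutions of a reference ATXN2 inhibitor and a luciferase inhibitor served as controls.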

[10] = molecular target: DNA dC->dU-editing enzyme APOBEC-3G (Homo sapiens) (UniProt Q9HC16); assay: qHTS for inhibitors of Vif-A3G interactions: Validation (AID 588379)
Chain of DNA dC->dU-editing enzyme APOBEC-3G (Homo sapiens) (Q9HC16 whole entry, looked up): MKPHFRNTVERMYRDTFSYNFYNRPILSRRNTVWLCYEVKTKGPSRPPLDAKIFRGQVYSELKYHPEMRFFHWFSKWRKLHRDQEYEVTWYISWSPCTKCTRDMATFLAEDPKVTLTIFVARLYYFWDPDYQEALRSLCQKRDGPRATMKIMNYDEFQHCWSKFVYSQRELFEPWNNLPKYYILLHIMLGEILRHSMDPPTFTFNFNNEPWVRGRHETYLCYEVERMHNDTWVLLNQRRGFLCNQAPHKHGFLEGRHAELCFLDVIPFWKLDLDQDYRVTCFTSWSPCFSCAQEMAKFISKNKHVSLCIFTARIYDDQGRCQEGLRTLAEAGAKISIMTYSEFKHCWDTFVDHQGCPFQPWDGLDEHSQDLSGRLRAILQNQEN
Procedure, shortened: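 HeLa cells stably expressing Vif and A3G-eYFP, 700 cells/well, incubated overnight at 37 deg C, then exposed to compound overnight at 37 deg C. Inhibition of Vif-mediated degradation read as increased yellow fluorescence (Ex 488/Em 500-530) by laser-scanning cytometry.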

[11] = qHTS for Inhibitors of Cell Surface uPA Generation: Validation Assay (AID 493164)
Procedure, shortened: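 RAW 264.7 cells (4000/well) were plated overnight, then exposed for 18 h at 37 C, 5% CO2 to compounds in a 7-point 1:5 titration (2.45 nM–38.3 uM final). Intracellular ATP was read by ATP-Lite luminescence.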

Row | SMILES | Potency [1] | viability change [1] [%] | Potency [2] | Potency [3] | Potency [4] | Potency [5] | Potency [6] | Potency [7] | Potency [8] | Potency [9] | Potency [10] | outcome [11]
1 | CC(=O)NNC(=O)N1Cc2ccccc2Oc2ccc(Cl)cc21 | inactive | -4.76 | inactive | inactive | inactive | inactive | inactive | inactive | inactive | inactive | inactive | 
2 | CCCCCC(O)CCCC(=O)O (centres undefined) | inactive | 0.592 | inactive | inactive | inactive |  | inactive | inactive | inactive | inactive |  | 
3 | C=C1C[C@@]23CC[C@H]4[C@@](C)(CCC[C@@]4(C)C(=O)O)[C@@H]2CC[C@]1(O)C3 | inactive | -13.4 |  |  |  |  | inactive | inactive | inactive | inactive |  | inactive
4 | O=C(O)/C(=C/c1c(C(=O)O)[nH]c2cc(Cl)cc(Cl)c12)c1ccccc1 | inactive | 4.57 | inactive | inactive | inactive | inactive | inactive | inactive | inactive | inactive |  | 
5 | COc1ccc(NC(=O)c2ccc(-c3ccc(-c4noc(C)n4)cc3C)cc2)cc1N1CCN(C)CC1 | inactive | -8.26 | inactive | inactive | inactive | inactive | inactive | inactive |  | 22.4 µM (active) |  | 
6 | NCCCCN=C(N)N | inactive | -0.37 | inactive | inactive |  | inactive | inactive | inactive | inactive |  | inactive | 
7 | O=C(O)Cc1ccc(O)c(O)c1 | inactive | 9.81 | inactive | inactive | inactive | inactive | inactive | inactive | inactive | inactive |  | 
8 | CCc1ccc2c(-c3cccc(Cl)c3)nc(=O)n(CC)c2n1 | inactive | 1.57 |  |  |  | inactive | inactive | inactive | inactive | inactive | inactive | inactive
9 | CC1C(=O)N(C)C(=O)c2nc[nH]c21 (centres undefined) | inactive | -0.209 | inactive | inactive | inactive | inactive | inactive | inactive | inactive | inactive |  | 
10 | CSc1nc(N)c2ncn([C@@H]3O[C@H](COP(=O)(O)OP(=O)(O)O)C(O)[C@H]3O)c2n1 (some centres undefined) | inactive | 0.858 |  |  |  |  | inactive | inactive | inactive |  |  | inactive
11 | C[C@H]1CC2C3CCC4=CC(=O)C=C[C@]4(C)[C@@]3(Cl)[C@@H](O)C[C@]2(C)[C@@]1(O)C(=O)CO (some centres undefined) | 0.0164 µM (active) | 4.17 |  |  |  | inactive | inactive | inactive | inactive | inactive |  | inactive
12 | O=C(O)C1CCNCC1 | inactive | -14.4 | inactive | inactive | inactive | inactive | inactive | inactive | inactive | inactive |  | 
13 | O=C(O)/C=C/c1cnc[nH]1 | inactive | -12.4 | inactive | inactive | inactive |  | inactive | inactive | inactive | inactive |  | 
14 | CCCn1c(=O)c(C)cn2nc(N)nc12 | inactive | -13 |  |  | inactive |  | inactive | inactive | inactive | inactive | inactive | inactive
15 | NS(=O)(=O)c1cccc2c1c([N+](=O)[O-])cc1nc(O)c(O)nc12 | inactive | -15.2 | inactive | inactive |  |  | inactive |  |  | inactive | inactive | 
16 | O=c1[nH]c(=O)c2nc3ccccc3nc2[nH]1 | inactive | -5.91 | inactive | inactive |  | inactive | inactive |  | inactive | inactive |  | 
17 | Cn1cc(C(F)(F)F)nc1-c1ccc(OCC(O)CNCCOc2ccc(O)c(C(N)=O)c2)cc1 (centres undefined) | inactive | 6.58 | inactive | inactive | inactive | inactive | inactive | inactive | inactive | inactive |  | 
18 | CCN1C(=O)C=CC1=O | inactive | 1.81 | inactive | inactive | inactive |  | inactive | inactive | inactive | inactive |  | 
19 | CN1CCc2cc(Cl)c(O)cc2[C@@H](c2ccccc2)C1 | inactive | 5.24 |  |  | inactive | inactive | inactive |  |  | inactive | inactive | inactive
20 | CCCCCCCCCCCCCCC[C@H](O)[C@H](N)CO | inactive | 2.23 | inactive | inactive | inactive |  | inactive |  | inactive | inactive |  | 
21 | CC(C)NCC(O)COc1ccc(CC(N)=O)cc1 (centres undefined) | inactive | 0.809 | inactive | inactive | inactive | inactive | inactive | inactive | inactive |  |  | 
22 | CC(N)=O | inactive | 1.69 | inactive | inactive |  | inactive | inactive | inactive | inactive | inactive |  | 
23 | Cc1nc2c(OCc3ccccc3)cccn2c1CC#N | inactive | -7.51 | inactive | inactive | inactive | inactive | inactive | inactive | inactive | inactive | inactive | 
24 | Cn1c(=O)[nH]c2ncn(C)c2c1=O | inactive | 1.53 | inactive | inactive | inactive | inactive | inactive | inactive | inactive | inactive |  | 
25 | Cn1c(=O)c2[nH]c(-c3ccc(S(=O)(=O)O)cc3)nc2n(C)c1=O | inactive | -2.21 | inactive | inactive | inactive | inactive | inactive |  | inactive | inactive |  | 

— PubChem BioAssay (NCATS)
